BCR signal inh = qHTS Assay to Find Inhibitors of Chronic Active B-Cell Receptor Signaling; ABC-DLBCL IkBa-CBG/CBR reporter, luminescence ratio, 4 h; Potency, µM (titrated, usually from 46.1 µM), without a hit: top-dose activity change, negative = inhibition, most hits filed as inhibitors; 340,000 tested, 0.05% active; AID 493014, 2011; active = well fitted inhibition curve with a large enough effect in the signal ratio, with a control signal flat, not every such curve was filed as active; inconclusive = small, poorly fitted or top-dose-only effect, or effect the other way, or a change in a side signal; the % refers to the signal ratio;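 also: potency is read from the fitted curve at half-maximal effect; plate controls were basal doxycycline-induced cells for no effect and cells given 10 µM MG132 for full effect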
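Doxycycline induced both beetle luciferases in TMD8 lymphoma cells; IKK-driven degradation limits the IkappaBalpha-fused green signal, while red luminescence normalises for cell number and nonspecific effects. Compounds tested up to 46 uM, 4 hrs.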
SW480 rerep = A quantitative high throughput screen for small molecules that induce DNA re-replication in SW480 colon adenocarcinoma cells; Potency, µM (highest dose often 46.1 µM), for inactives: at the top dose re-replication activation, usual class: activators; 340,000 tested, 1.8% active; SW480 DNA re-replication, Hoechst DNA content imaging, 48 h; also: potency is read from the fitted curve at half-maximal effect; % of control where 0% means no effect; nearly all actives have a fitted effect of over 55% in size
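Image-based DNA-content assay: after two days of treatment, nuclei were labelled with the DNA dye Hoechst and imaged, and hits were compounds raising the count of nuclei showing high fluorescence intensity.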
MCF10A rereplic = A quantitative high throughput screen for small molecules that induce DNA re-replication in MCF 10a normal breast cells. AID 624296, 2012. MCF 10A DNA re-replication, Hoechst nuclear intensity, 48 h. Potency, µM (series often up to 46.1 µM), inactives show at the top dose activity, positive = re-replication, most hits filed as activators. 350,000 tested, 2.9% active; also: potency is read from the fitted curve at half-maximal effect; % of control where 0% means no effect; nearly all actives have a fitted effect of over 50% in size
DT40 TDP1 no CPT = qHTS for Inhibitors of human tyrosyl-DNA phosphodiesterase 1 (TDP1): qHTS in cells in absence of CPT | 420,000 tested, 15% active | DT40 Tdp1-/- hTDP1 cells, no CPT, ATP luminescence, 48 h | Potency, µM (titrated, usually from 46.2 µM), for inactives: at the highest dose activity change, negative = growth inhibition, actives largely listed as inhibitors; also: potency is read from the fitted curve at half-maximal effect; % is scaled to controls: 0 for no effect and ±100 for the full control effect; nearly all actives have a fitted effect of over 55% in size
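Compound effects on proliferation are scored in DT40 Tdp1-/-;hTDP1 cells in the absence of CPT. ATP levels (CellTiter-Glo luminescence) are recorded after a ≥48 hr, 37 °C incubation.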
IL-1B inflam inh = qHTS for Inhibitors of Inflammasome Signaling: IL-1-beta AlphaLISA Primary Screen. activity change, % at 57.5 µM. 360,000 tested, 4.7% active. AID 743279, 2014. THP-1 LPS/ATP IL-1B secretion, AlphaLISA, 16 h; active compounds read low; in the data active = activity change below about -50%; inconclusive = mostly about -30% to -49%; also: % is scaled to controls: 0 for no effect and ±100 for the full control effect
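Secreted IL-1B measured by AlphaLISA bead assay after 16 h compound exposure of THP-1 cells; compounds (final up to 57.5 uM) added 1 h before LPS (250 ng/mL) and ATP (1.25 mM) stimulation; lower signal means less secretion.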
TDP1 cell CPT = qHTS for Inhibitors of human tyrosyl-DNA phosphodiesterase 1 (TDP1): qHTS in cells in presence of CPT; 420,000 tested, 12% active; AID 686979, 2013; chicken DT40 Tdp1-/-;hTDP1 cells + 20 nM CPT, ATP luminescence, 48 h; Potency, µM (doses to about 46.2 µM), for inactives: at the top dose activity change, negative = growth inhibition, most hits filed as inhibitors; also: potency is read from the fitted curve at half-maximal effect; % is scaled to controls: 0 for no effect and ±100 for the full control effect; nearly all actives have a fitted effect of over 55% in size
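Chicken DT40 Tdp1-/- cells stably complemented with human TDP1 were seeded at 400 cells/well in medium containing 20 nM camptothecin, exposed to pin-transferred compounds, and grown at 37 °C for at least 48 hr. Viability was read as ATP luminescence.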
An asterisk follows results filed as active. In the library only some 19% were active in any assay of this set; here they are far more common. Unless noted, calls follow the shape of the dose curve; as a rule, active = well fitted curve in the direction sought with a large enough effect; inconclusive = small, poorly fitted or top-dose-only effect, or another doubt; inactive = no such curve, though single readings can be large; an effect the other way counts as inactive or inconclusive.

Results for CC(C)NC(=O)NC(=O)CN1c2cccc3cccc(c23)S1(=O)=O ?
BCR signal inh: -12%; SW480 rerep: 0%; MCF10A rereplic: -1%; DT40 TDP1 no CPT: -27%; IL-1B inflam inh: 29; TDP1 cell CPT: 5%

What do the screens show for `CCOc1ccc(/C=N/NC(=O)c2cc(-c3ccco3)nc3ccccc23)cc1`?
BCR signal inh: -5%; SW480 rerep: inconclusive; MCF10A rereplic: 4.1µM*; DT40 TDP1 no CPT: 23µM*; IL-1B inflam inh: -15; TDP1 cell CPT: inconclusive

Results for COc1cc2c(cc1OC)C(COc1ccccc1OC)N(C(=O)c1ccccc1OC)CC2 (configuration not stated) ?
BCR signal inh: -18%; DT40 TDP1 no CPT: 18µM*; TDP1 cell CPT: inconclusive

Results for CC(=O)Nc1ccc(NC(=O)c2ccc(Cl)c(S(=O)(=O)N3CCc4ccccc43)c2)cc1 ?
SW480 rerep: -3%; MCF10A rereplic: 6%; DT40 TDP1 no CPT: 4.6µM*; IL-1B inflam inh: 20; TDP1 cell CPT: inconclusive

How did FC(F)(F)c1ccccc1Cc1c(-c2ccc(Cl)cc2)nc2c3ccccc3ccn12 do in these assays?
DT40 TDP1 no CPT: 26µM*; IL-1B inflam inh: 20; TDP1 cell CPT: inconclusive

What do the screens show for `O=C(CSc1n[nH]c(-c2cccnc2)n1)Nc1ccccc1C(F)(F)F`?
BCR signal inh: -11%; SW480 rerep: -1%; MCF10A rereplic: 5%; DT40 TDP1 no CPT: -2%; IL-1B inflam inh: 32; TDP1 cell CPT: -12%

Results for CCOc1ccc(NC(=O)c2cccc3ccccc23)cc1 ?
BCR signal inh: inconclusive; SW480 rerep: inconclusive; MCF10A rereplic: 24%; DT40 TDP1 no CPT: 8.2µM*; IL-1B inflam inh: -2; TDP1 cell CPT: 12µM*

What do the screens show for `O=C(Nc1cccc2ccccc12)c1ccc2sc([C@@H]3O[C@H](CO)[C@H](O)[C@H](O)[C@H]3O)nc2c1`?
DT40 TDP1 no CPT: -2%; IL-1B inflam inh: -29; TDP1 cell CPT: 1%

Results for Nc1[nH]c(C(=O)c2ccccc2)c(-c2ccncc2)c1C(=O)NCCc1c[nH]c2ccccc12 ?
DT40 TDP1 no CPT: inconclusive; IL-1B inflam inh: 0; TDP1 cell CPT: inconclusive

How did CSCC[C@H](NC(=O)Cc1c(C)c2c(cc(C)c3c(C)coc32)oc1=O)C(=O)O do in these assays?
BCR signal inh: 4%; SW480 rerep: -1%; MCF10A rereplic: 5%; DT40 TDP1 no CPT: -1%; IL-1B inflam inh: -5; TDP1 cell CPT: 16%

Results for Cc1cnn(-c2cc(N/N=C/c3ccccc3Cl)ncn2)c1 ?
BCR signal inh: 2%; SW480 rerep: 1%; MCF10A rereplic: 12%; DT40 TDP1 no CPT: inconclusive; IL-1B inflam inh: 2; TDP1 cell CPT: inconclusive

Results for COc1ccc(C(=O)N2CCC3(CCCN(c4ccncc4)C3)CC2)cc1 ?
DT40 TDP1 no CPT: 18µM*; TDP1 cell CPT: inconclusive

How did CCOC(=O)C1=C(N)n2c(s/c(=C/c3ccccc3)c2=O)=C(C(=O)OCC)C1c1ccccc1 (configuration not stated) do in these assays?
BCR signal inh: 9%

Screening results from PubChem BioAssay.
